# In PubChem BioAssay AID1159580 (chemical genetic matrix, 2015):
# Hit rate of the full screen: of about 5,500 compounds, about 2,000 (36%) were called active. Roughly 18% stayed inconclusive and do not appear here. The list shows a part of the results. Unmarked numbers belong to inactive results. No stated cut-off is given here; in the data, active means normalized growth mostly below about 0.91 (no sharp cut-off); inconclusive means no clear call, values can overlap the other calls; inactive means mostly above about 0.92.
# Assay: chemical genetic growth profiling, strain panel (AID 1159580);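 further: tested at 20 µM; growth read once vehicle control cultures reached saturation at 30 °C; 1 = growth at the plate median or of vehicle wells; lower values mean less growth of the strain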
# Conditions: growth OD
# [1] = S. cerevisiae deletion strains, locus YAL013W, strain DEP1, hits give low values
# [2] = S. cerevisiae deletion strains, locus YGR078C, strain PAC10, hits give low values
# [3] = S. cerevisiae deletion strains, locus YJR075W, strain HOC1, hits give low values
# [4] = S. cerevisiae deletion strains, locus YMR263W, strain SAP30, hits give low values
# [5] = S. cerevisiae deletion strains, locus YNL153C, strain GIM3, hits give low values
# [6] = S. cerevisiae deletion strains, locus YNL322C, strain KRE1, hits give low values
# [7] = S. cerevisiae deletion strains, locus YBR229C, strain ROT2, hits give low values
# [8] = S. cerevisiae deletion strains, locus YCL061C, strain MRC1, hits give low values
# [9] = S. cerevisiae deletion strains, locus YDL101C, strain DUN1, hits give low values
# [10] = S. cerevisiae deletion strains, locus YDR150W, strain NUM1, hits give low values
# [11] = S. cerevisiae deletion strains, locus YEL061C, strain CIN8, hits give low values
# [12] = S. cerevisiae deletion strains, locus YHR030C, strain SLT2, hits give low values
# [13] = S. cerevisiae deletion strains, locus YHR087W, strain rtc3, hits give low values
# [14] = S. cerevisiae deletion strains, locus YJR043C, strain POL32, hits give low values
# [15] = S. cerevisiae deletion strains, locus YLR039C, strain RIC1, hits give low values
# [16] = S. cerevisiae deletion strains, locus YLR058C, strain SHM2 (second series), hits give low values
# [17] = S. cerevisiae deletion strains, locus YLR085C, strain ARP6, hits give low values
# [18] = S. cerevisiae deletion strains, locus YLR262C, strain YPT6, hits give low values
# [19] = S. cerevisiae deletion strains, locus YML094W, strain GIM5, hits give low values
# [20] = S. cerevisiae deletion strains, locus YMR219W, strain ESC1, hits give low values
# [21] = S. cerevisiae deletion strains, locus YNL298W, strain CLA4 (second series), hits give low values
# [22] = S. cerevisiae deletion strains, locus YNR030W, strain Alg12, hits give low values
# [23] = S. cerevisiae deletion strains, locus YPL055C, strain LGE1, hits give low values
# [24] = S. cerevisiae deletion strains, locus YPL241C, strain CIN2, hits give low values
# [25] = S. cerevisiae deletion strains, locus YPR135W, strain CTF4, hits give low values
# [26] = S. cerevisiae strains, strain wild type, hits give low values
# [27] = S. cerevisiae deletion strains, locus YDL134C, strain PPH21, hits give low values
# [28] = S. cerevisiae deletion strains, locus YJL187C, strain SWE1, hits give low values
structure (smiles),measurement,setting,value
COc1ccccc1N1CCN(CCCCNS(=O)(=O)c2cccc3c(N(C)C)cccc23)CC1,normalized growth,[1],0.944
same,normalized growth,"S. cerevisiae deletion strains, locus YAL040C, strain CLN3, hits give low values",0.979
same,normalized growth,"S. cerevisiae deletion strains, locus YCL061C, strain MRC1 (second series), hits give low values",0.976
same,normalized growth,"S. cerevisiae deletion strains, locus YDR363W, strain ESC2, hits give low values",0.939
same,normalized growth,"S. cerevisiae deletion strains, locus YER002W, strain NOP16, hits give low values",0.999
same,normalized growth,[2],0.997
same,normalized growth,[3],0.955
same,normalized growth,[4],0.979
same,normalized growth,"S. cerevisiae deletion strains, locus YMR307W, strain GAS1, hits give low values",0.994
same,normalized growth,[5],0.989
same,normalized growth,"S. cerevisiae deletion strains, locus YNL175C, strain NOP13, hits give low values",1.02
same,normalized growth,"S. cerevisiae deletion strains, locus YNL197C, strain WHI3, hits give low values",0.99
same,normalized growth,"S. cerevisiae deletion strains, locus YNL224C, strain SQS1, hits give low values",1.04
same,normalized growth,[6],0.951
same,normalized growth,"S. cerevisiae deletion strains, locus YOR083W, strain WHI5 (second series), hits give low values",1.02
CCOC(=O)c1cnn(-c2ccc(N)cc2)c1C(F)(F)F,normalized growth,[1],0.979
same,normalized growth,[7],0.992
same,normalized growth,[8],0.979
same,normalized growth,[9],0.992
same,normalized growth,[10],1.02
same,normalized growth,[11],0.918
same,normalized growth,[2],1.01
same,normalized growth,[12],0.378 (active)
same,normalized growth,[13],1.02
same,normalized growth,[14],0.983
same,normalized growth,[3],1.04
same,normalized growth,[15],0.429 (active)
same,normalized growth,[16],0.996
same,normalized growth,[17],0.695 (active)
same,normalized growth,[18],0.472 (active)
same,normalized growth,[19],0.848 (active)
same,normalized growth,[20],0.99
same,normalized growth,[4],0.994
same,normalized growth,[5],0.984
same,normalized growth,[21],0.861
same,normalized growth,[6],1.01
same,normalized growth,[22],0.936
same,normalized growth,[23],0.91
same,normalized growth,[24],0.871
same,normalized growth,[25],0.797
same,normalized growth,[26],0.977
CCOC(=O)c1cnn(-c2ccc(F)cc2)c1N,normalized growth,[1],0.99
same,normalized growth,[7],0.992
same,normalized growth,[9],0.984
same,normalized growth,[27],1
same,normalized growth,[10],0.866
same,normalized growth,[11],0.984
same,normalized growth,[2],0.998
same,normalized growth,"S. cerevisiae deletion strains, locus YGR229C, strain SMI1, hits give low values",0.987
same,normalized growth,[12],1.07
same,normalized growth,[13],0.967
same,normalized growth,[28],0.989
same,normalized growth,[14],0.994
same,normalized growth,[3],0.9
same,normalized growth,[15],1.04
same,normalized growth,[16],0.995
same,normalized growth,[17],0.919
same,normalized growth,[18],1.04
same,normalized growth,[19],0.938
same,normalized growth,[20],0.995
same,normalized growth,[4],0.991
same,normalized growth,[5],0.974
same,normalized growth,[21],0.966
same,normalized growth,[6],0.987
same,normalized growth,[22],0.973
same,normalized growth,[23],0.869
same,normalized growth,[24],1.06
same,normalized growth,[25],0.844
same,normalized growth,[26],0.993
NNC(=O)c1cnn(-c2ccc(Cl)cc2)c1C(F)(F)F,normalized growth,[1],0.992
same,normalized growth,[7],0.996
same,normalized growth,[8],0.983
same,normalized growth,[9],0.993
same,normalized growth,[27],1.03
same,normalized growth,[10],0.94
same,normalized growth,[11],0.998
same,normalized growth,[2],1.01
same,normalized growth,[12],0.976
same,normalized growth,[13],0.986
same,normalized growth,[28],1
same,normalized growth,[14],0.946
same,normalized growth,[3],1.01
same,normalized growth,[15],0.909
same,normalized growth,[16],1
same,normalized growth,[17],0.976
same,normalized growth,[18],1.01
same,normalized growth,[19],0.967
same,normalized growth,[20],0.998
same,normalized growth,[4],0.977
same,normalized growth,[5],1
same,normalized growth,[21],1.01
same,normalized growth,[6],1
same,normalized growth,[22],1.03
same,normalized growth,"S. cerevisiae deletion strains, locus YOL006C, strain TOP1, hits give low values",1.02
same,normalized growth,[23],0.883
same,normalized growth,[24],0.989
same,normalized growth,[25],0.916
same,normalized growth,[26],1.01
